Shown are actives, neighbours in structure and some others; about 12% of the full set was active somewhere.
FMDV antiviral – blocks foot and mouth disease virus; AID 1159524; Potency, µM (doses to about 57.9 µM), for the others: at the top dose activity change, negative = inhibition, actives largely listed as inhibitors; FMDV antiviral cell-based qHTS; 410,000 compounds, 1.2% hits; calls by dose curve; tested in HEK293T cells; note: read-out not given here; potency is the fitted concentration of half-maximal effect; % is set by controls: 0 for no effect and ±100 for the full control effect; nearly all actives have a fitted effect of over 45% in size
Sm TGR block – S. mansoni TGR enzyme inhibition. purified TGR, DTNB reduction, TNB absorbance 405 nm. Potency, µM (top dose mostly 114 µM), without a hit: top-dose activity change, negative = inhibition, actives largely listed as inhibitors. 360,000 compounds, 3% hits. AID 485364; active = well fitted inhibition curve with a large enough effect; inconclusive = small, poorly fitted or top-dose-only effect; inactive = no such curve, though single readings can be large or run the other way; note: potency is the fitted concentration of half-maximal effect; % is set by controls: 0 for no effect and ±100 for the full control effect; nearly all actives have a fitted effect of over 60% in size
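TGR 20 nM + NADPH 100 uM (dispensed conc.), cpd preinc 15 min RT; start with NADPH (500 uM addition) then DTNB (15 mM addition). Kinetic TNB absorbance, 405 nm filter. Four-parameter Hill fit across titration.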
Cycloheximide cs – affects cycloheximide protein synthesis inhibition readout, counter-screen | cell reporter, cycloheximide protein synthesis inhibition counterscreen | max response, % | 300,000 compounds, 12% hits; in the data active = max response mostly above about 13%, no sharp cut-off; inactive = mostly below about 14%; note: read at 38.3 µM for the half of the compounds with a filed dose; 0% is about no effect
Shiga inhibitor – Shiga toxin inhibition. Vero cells, Shiga toxin protein synthesis inhibition reporter. inhibition, % at 38.7 µM. 290,000 compounds, 9.2% hits; in the data active = inhibition mostly above about 28%, no sharp cut-off; inactive = mostly below about 43%; note: 0% is about no effect
Active calls of the source: *; ? = inconclusive; . = no result shown; [ ] = dose if it differs, or a comment.

SMILES	FMDV antiviral	Sm TGR block	Cycloheximide cs	Shiga inhibitor
Cc1ccc(N/C=C2\C(=O)C3(C)CCC2C3(C)C)cc1C (stereo not given)	11%	2%	21*	27
Cc1cccc(C(=O)O/N=C/c2ccc(Br)cc2)c1	40%	-2%	44*	88*
Cc1ccc(-c2nc3ncccc3n2O)cc1	15%	-1%	8	27
CN(C)C(=O)c1cc(C(=O)c2ccccc2Cl)c[nH]1	38%	7%	29*	28
O=C(c1ccco1)N1CCN(c2ccnc3cc(Cl)ccc23)CC1	?	.	-3	-3
CC(=O)c1ccc(N2C(=O)C3C(C2=O)C(C(=O)c2ccc(Cl)cc2)N2CCCC32)cc1 (stereo not given)	?	13µM*	10	61
CC(CNC(=O)c1ccc2nc(CCc3ccccc3)oc2c1)c1ccccc1 (stereo not given)	-4%	-2%	.	.
C/C(CC(=O)Nc1ccc([N+](=O)[O-])cc1)=N/NC(=O)C1CC12CCC2 (stereo not given)	-17%	-1%	0	-19
CC1(C)Cc2c(C#N)c(OCC(=O)c3ccc(Cl)cc3)nc(-c3ccoc3)c2CO1	-5%	40µM*	4	-10
O=C(NCCSc1ccc(Cl)cc1)c1ccco1	-11%	-2%	14	16
Cc1cnc(C(=O)Nc2ccc(OC(F)(F)F)cc2)cn1	0%	-2%	27*	48*
Cc1nc2ccccc2nc1OCc1ccccc1	-17%	-4%	18*	25
CCN1CCc2c(sc(NC(=O)Cc3ccccc3)c2C(N)=O)C1	?	-11%	0	12
COc1ccccc1N1CCN(C2CC(=O)N(c3ccc(F)cc3)C2=O)CC1 (stereo not given)	-14%	?	-1	3
Cc1cccc(CN2CC34C=CC(CC3S2(=O)=O)O4)c1 (stereo not given)	.	.	27	38
CCN(CC)C(=O)Cn1cc(SCC(=O)Nc2ccccc2C)c2ccccc21	-13%	4%	.	.
O=C(Nc1cccc([N+](=O)[O-])c1)C1C2CCCCC21 (stereo not given)	21%	-11%	3	16
c1cc2c3c(cccc3c1)NC1(CCCC1)N2	-1%	.	.	.
CC(=O)Cc1cc2cc([N+](=O)[O-])ccc2oc1=O	-7%	-1%	6	-10
CC(=O)NC1C(OC2OC(CC(O)C3OC([N+]4=CCC(=O)NC4=O)C(O)C3O)C(O)C(O)C2NC(=O)/C=C/CCCCCCCCC(C)C)OC(CO)C(O)C1O (stereo not given)	-19%[39.8 µM]	.	.	.
COc1ccc2[nH]c(C(=O)NCCCn3ccnc3)cc2c1	-6%	-3%	-2	-5
CN(C(=O)COC(=O)CNC(=O)c1ccccc1Cl)c1ccccc1	7%	3%	8	14
CCOc1cc(-c2nc(-c3ccccc3OC)no2)cc(OCC)c1OCC	?	1%	-4	-10
CCOC(=O)N1CCN(Cc2nc(-c3cccs3)no2)CC1	48%	-7%	30*	81*
COc1ccc(CCNC(=O)CCn2c(=O)c3ccccc3n(Cc3ccccc3F)c2=O)cc1OC	?	-6%	.	.
SMILES	FMDV antiviral	Sm TGR block	Cycloheximide cs	Shiga inhibitor
COc1cccc(-c2nc(-c3ccccn3)no2)c1	20µM*	8%	-10	-25
Cc1cc(C)c(C)c(S(=O)(=O)N2CCN(c3ncnc4ccccc34)CC2)c1C	16µM*	-1%	.	.
Cc1ccccc1C1=NCC(=O)N(CC(=O)NCc2ccco2)c2sc3c(c21)CCCC3	.	-89%	15*	33
c1ccc(Nc2nc(NCC3CCCO3)c3ccccc3n2)cc1 (stereo not given)	28µM*	-24%	9	13
O=C(N/N=C/C(Br)=C/c1ccccc1)C1CC1	43%	?	25*	56*
O=C(CSc1nnc(-c2cccnc2)n1Cc1ccco1)Nc1cccc(O)c1	-6%	-14%	-3	-6
CSc1nsc(SC)c1NC(=O)OCc1ccccc1	17%	8%	22*	45
CN1C(=O)/C(=C2\SC(N)=NC2=O)c2ccccc21	12%	-8%	0	-2
CCc1ccccc1NC(=O)C1C2C=CC(O2)C1C(=O)O (stereo not given)	-2%	18µM*	3	4
COc1ccc(-c2ccc(NC(=O)c3ccco3)cc2)nn1	11µM*	50µM*	.	.
Cc1cc(OCc2cc(C(=O)N(C)CCCN3CCOCC3)no2)cc(C)c1Cl	-6%	-20%	18	27
Cc1ccccc1-n1ncc2c(SCC(=O)NC3CCCC3)ncnc21	?	2%	32	71*
Cc1ccc(N2C(=O)c3cccc4cccc(c34)C2=O)cc1	-10%	6%	1	7
O=C(O)c1cccc(NC(=S)NC(=O)c2ccc3ccccc3c2)c1	14µM*	25µM*	42*	71*
COc1cc(-c2nc3ccccn3c2Nc2ccccc2C)ccc1O	-15%	-2%	.	.

Source: PubChem
